From PubChem
G9a inh – inhibitors of human histone lysine methyltransferase G9a | Q96KQ7 | G9a H3K9 monomethylation, AlphaScreen, 2 h | Potency, µM (series often up to 102 µM), for the others: top-dose activity, negative = inhibition, most hits filed as inhibitors | 8.8% of 350,000 active | AID 504332; also: potency is read from the fitted curve at half-maximal effect; % is scaled to controls: 0 for no effect and ±100 for the full control effect; nearly all actives have a fitted effect of over 75% in size
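AlphaScreen read-out: biotin-H3K9 peptide (500 nM) methylation by 20 nM enzyme with 20 uM SAM, 2 h at room temperature after 15 min compound preincubation; anti-monomethyl H3K9 antibody plus donor/acceptor beads, 10 min dark.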
JMJD2A Tudor inh – JMJD2A Tudor domain (human) inhibition | Potency, µM (series often up to 114 µM), for the others: at the highest dose activity change, negative = inhibition, most hits filed as inhibitors | 4.4% of 390,000 active | AID 504339 | O75164 | AlphaScreen JMJD2A-Tudor / H3K4me3 peptide binding; also: potency is read from the fitted curve at half-maximal effect; % is scaled to controls: 0 for no effect and ±100 for the full control effect; nearly all actives have a fitted effect of over 50% in size
Target sequence (O75164 whole entry, looked up, the tested form may be a part): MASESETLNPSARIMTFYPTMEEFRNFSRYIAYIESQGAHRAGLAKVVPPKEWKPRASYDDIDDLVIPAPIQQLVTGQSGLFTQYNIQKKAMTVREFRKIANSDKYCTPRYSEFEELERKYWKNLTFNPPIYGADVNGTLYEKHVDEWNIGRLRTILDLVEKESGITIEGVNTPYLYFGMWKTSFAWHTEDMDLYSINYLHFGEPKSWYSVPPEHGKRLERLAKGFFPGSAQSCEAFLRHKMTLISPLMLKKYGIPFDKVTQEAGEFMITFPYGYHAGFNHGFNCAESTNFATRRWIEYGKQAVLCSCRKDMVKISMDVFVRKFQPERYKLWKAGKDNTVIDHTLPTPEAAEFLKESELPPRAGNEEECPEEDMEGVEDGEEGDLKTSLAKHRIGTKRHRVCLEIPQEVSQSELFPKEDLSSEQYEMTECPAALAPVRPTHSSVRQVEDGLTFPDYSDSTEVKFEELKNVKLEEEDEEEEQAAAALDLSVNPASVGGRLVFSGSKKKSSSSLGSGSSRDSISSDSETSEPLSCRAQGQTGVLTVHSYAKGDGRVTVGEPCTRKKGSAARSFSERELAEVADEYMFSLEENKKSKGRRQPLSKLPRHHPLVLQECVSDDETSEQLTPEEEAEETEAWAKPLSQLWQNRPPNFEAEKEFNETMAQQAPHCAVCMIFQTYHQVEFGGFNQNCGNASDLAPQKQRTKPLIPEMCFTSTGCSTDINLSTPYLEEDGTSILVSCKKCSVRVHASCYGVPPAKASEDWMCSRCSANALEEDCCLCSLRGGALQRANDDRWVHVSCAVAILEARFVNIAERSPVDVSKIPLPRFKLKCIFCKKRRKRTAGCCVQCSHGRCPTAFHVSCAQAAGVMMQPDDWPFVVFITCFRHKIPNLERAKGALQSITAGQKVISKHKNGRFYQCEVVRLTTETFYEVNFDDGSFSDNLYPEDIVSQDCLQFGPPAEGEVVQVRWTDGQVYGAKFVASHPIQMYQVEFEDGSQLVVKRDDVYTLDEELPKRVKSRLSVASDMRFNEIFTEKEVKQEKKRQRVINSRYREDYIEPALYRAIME
BAZ2B inh – inhibitors of human BAZ2B bromodomain. AlphaScreen BAZ2B-H3K14Ac peptide displacement. AID 504333. Potency, µM (doses to about 114 µM), inactives show top-dose activity change, negative = inhibition, hits mostly inhibitors. 4.4% of 360,000 active; also: potency is read from the fitted curve at half-maximal effect; % is scaled to controls: 0 for no effect and ±100 for the full control effect; nearly all actives have a fitted effect of over 60% in size
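AlphaScreen luminescence quantifies BAZ2B engagement of H3K14Ac peptide; the protein and biotinylated peptide are both at 50 nM final, buffer PBS pH 7.4 with 0.01% Tween-20, all steps at room temperature.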
PI5P4Ka inh – blocks human PI5P4K alpha kinase activity | max response, % | P48426 | 1.2% of 330,000 active | PI5P4Kalpha enzyme, ADP-Glo luminescence, 60 min; hits give low values | AID 652105; active = max response of -50% or lower; inconclusive = between -30% and -50%; inactive = -30% or higher; also: value at the top dose of about 77 µM; % is scaled to controls: 0 for no effect and ±100 for the full control effect
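ADP-Glo luminescence end-point read after a 60 min room-temperature kinase reaction of PI5P4Kalpha plus substrate, initiated with ATP at 5 microM final. Buffer: 0.038 M HEPES pH 7.4, EGTA, 0.1% CHAPS, 5% DMSO.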
HP1b chromo inh – blocks HP1-beta chromodomain binding to methylated histone tails; P83916; AlphaScreen HP1-beta / biotin-H3K9me3 peptide binding; 0.56% of 390,000 active; Potency, µM (doses to about 114 µM), for inactives: at the top dose activity change, negative = inhibition, hits mostly inhibitors; also: potency is read from the fitted curve at half-maximal effect; nearly all actives have a fitted effect of over 70% in size
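AlphaScreen: HP1-beta (50 nM) preformed 30 min with biotin-H3(1-18)K9me3 peptide (50 nM) in PBS pH 7.4, 0.01% Tween-20. Compound added for 30 min at RT, then streptavidin donor/nickel chelate acceptor beads (10 ug/mL) for 30 min.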
L3MBTL1 inh – inhibitors of human L3MBTL1. 0.66% of 230,000 active. AID 485360. Potency, µM (highest dose often 57.1 µM), inactives show at the highest dose activity, negative = inhibition, most hits filed as inhibitors. AlphaScreen L3MBTL1–H3K9me1 peptide binding. Q9Y468; also: potency is read from the fitted curve at half-maximal effect; % is scaled to controls: 0 for no effect and ±100 for the full control effect; nearly all actives have a fitted effect of over 60% in size
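AlphaScreen proximity signal between nickel-chelate acceptor and streptavidin donor beads (final 10 ug/mL) reports binding of 50 nM L3MBTL1 to 75 nM biotin-H3 K9me1 peptide; complex incubated with compounds 30 min at room temperature; cefsulodin titration as control.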
Numbers without * were called inactive; ! = not active in a repeat; [ ] = another dose, or the depositor's remark. Compounds with a hit are over-represented: about 11% of the library has one in this group of screens. Unless noted, calls follow the shape of the dose curve; as a rule, active = well fitted inhibition curve with a large enough effect; inconclusive = small, poorly fitted or top-dose-only effect; inactive = no such curve, though single readings can be large or run the other way.

Screening Cc1ccc(Cl)cc1NC(=O)C(C)n1nnc2sc3c(c2c1=O)CCCC3 (stereo unspecified) returned G9a inh -29%[59 µM], JMJD2A Tudor inh -15%, BAZ2B inh -3% and HP1b chromo inh 38%.
Screening O=C(OCc1nnc(-c2ccccc2)o1)c1cc([N+](=O)[O-])ccc1Cl returned G9a inh 3%, JMJD2A Tudor inh -9%, BAZ2B inh -11%, PI5P4Ka inh 7, HP1b chromo inh 11% and L3MBTL1 inh 3%.
Screening Cn1c(=O)[nH]c(=O)c2c1nc1n2CCN1c1ccccc1 returned G9a inh -5%[59 µM], JMJD2A Tudor inh -11%, BAZ2B inh -19% and HP1b chromo inh 12%.
O=C(CSc1nnc(-c2ccccc2)n1Cc1ccco1)NCc1ccc2c(c1)OCO2 was read as G9a inh 45µM*, JMJD2A Tudor inh -30%, BAZ2B inh 1%, PI5P4Ka inh -15 and HP1b chromo inh 15%.
For O=C(NC(c1ccccc1)C(Cl)Cl)c1ccccc1 (stereo unspecified) the results were G9a inh 13%[59 µM], JMJD2A Tudor inh 0%, BAZ2B inh -4%, PI5P4Ka inh -1, HP1b chromo inh 23% and L3MBTL1 inh -4%.
O=C(CCN1CCCCCC1)Nc1ccc2c(c1)OCCO2 was read as G9a inh inconclusive, JMJD2A Tudor inh 5µM*, BAZ2B inh 56µM*, PI5P4Ka inh 6 and HP1b chromo inh inconclusive.
`O=S(=O)(NCCc1ccccc1)c1cccc2cccnc12` gave G9a inh 50µM*, JMJD2A Tudor inh 1%, BAZ2B inh 14%, PI5P4Ka inh -5 and HP1b chromo inh 3%.
`COc1ccc(NC(=O)c2nnn(Cc3nc(-c4cc(OC)c(OC)c(OC)c4)oc3C)c2C)cc1Cl` gave G9a inh -15%[59 µM], JMJD2A Tudor inh -2%, BAZ2B inh 3% and HP1b chromo inh 18%.
For O=C(CSc1ccc([N+](=O)[O-])cn1)Nc1ccc2c(c1)OCCO2 the results were G9a inh inconclusive, JMJD2A Tudor inh -23%, BAZ2B inh inconclusive, PI5P4Ka inh 1, HP1b chromo inh 20% and L3MBTL1 inh 0%[11.4 µM].
Screening O=C(Nc1ccc2c(c1)CCC2)c1cc(S(=O)(=O)Nc2ccc(F)cc2)c(Cl)cc1Cl returned G9a inh 10µM*, JMJD2A Tudor inh inconclusive, BAZ2B inh -7%, PI5P4Ka inh 0, HP1b chromo inh -4% and L3MBTL1 inh -10%.
Screening COc1cccc(CNCC(=O)N2C(C)CCCC2C)c1 (stereo unspecified) returned G9a inh 13µM*, JMJD2A Tudor inh 3.5µM*, BAZ2B inh 50µM*, HP1b chromo inh inconclusive and L3MBTL1 inh 3%.
`O=C(CSc1cn(CCNC(=O)c2c(F)cccc2F)c2ccccc12)Nc1ccc2c(c1)OCCO2` gave G9a inh 3%[59 µM], JMJD2A Tudor inh 1%, BAZ2B inh -6% and HP1b chromo inh 24%.
Screening Cc1sc2nc(SCC(=O)Nc3ccc(Cl)c(C(=O)O)c3)[nH]c(=O)c2c1C returned JMJD2A Tudor inh -19%, PI5P4Ka inh -5 and HP1b chromo inh 20%[57 µM].
Screening Cc1cnc(NC2=NCCC2)s1 returned G9a inh 11µM*, JMJD2A Tudor inh inconclusive, BAZ2B inh -32%, PI5P4Ka inh -4, HP1b chromo inh 5% and L3MBTL1 inh -4%.
`COC(=O)c1ccc2nc(C)cc(Nc3ccc(N(C)C)cc3)c2c1` gave G9a inh 50µM*, JMJD2A Tudor inh inconclusive, BAZ2B inh 40µM*, PI5P4Ka inh 9, HP1b chromo inh -5% and L3MBTL1 inh inconclusive.
For c1ccc(-c2ccccc2OCCN2CCOCC2)cc1 the results were G9a inh 10µM*, JMJD2A Tudor inh 14µM*, BAZ2B inh 79µM*, PI5P4Ka inh -8, HP1b chromo inh 20µM* and L3MBTL1 inh 8%.
`CCC(C)NC(=O)CSc1nc2c(sc3ccccc32)c(=O)n1CCc1ccccc1` (stereo unspecified) gave G9a inh -1%[59 µM], JMJD2A Tudor inh -19%, BAZ2B inh 2% and HP1b chromo inh 28%.
`Cc1cc(=O)n2c(C(=O)Nc3ccc(Br)cc3)c(C(=O)Nc3ccccc3)sc2n1` gave G9a inh -17%[59 µM], JMJD2A Tudor inh -9%, BAZ2B inh 2% and HP1b chromo inh 6%.
Cc1ccnc(NS(=O)(=O)c2ccc(NC(=O)c3cc(=O)c4ccc(C)c(C)c4o3)cc2)n1 was read as G9a inh -47%[59 µM], JMJD2A Tudor inh -28%, BAZ2B inh -1% and HP1b chromo inh 1%.
CCn1c(C)c(C)c2cc(C(=O)NCCCN3CCCCC3)ccc21 was read as G9a inh inconclusive, JMJD2A Tudor inh inconclusive, BAZ2B inh 40µM*!, PI5P4Ka inh 3 and HP1b chromo inh 1%.
`O=[N+]([O-])c1ccc(S(=O)(=O)N2CCN(c3nc(-c4cccs4)nc4ccccc34)CC2)cc1` gave JMJD2A Tudor inh -26% and HP1b chromo inh 12%.
`O=S(=O)(Nc1ccc(N2CCOCC2)cc1)c1c(F)cc(F)cc1Br` gave G9a inh 40µM*, JMJD2A Tudor inh -25%[57.1 µM], BAZ2B inh -30%, PI5P4Ka inh inconclusive and HP1b chromo inh inconclusive.
Screening Cc1ccc(C(=O)NC(=S)NCc2ccco2)cc1 returned G9a inh 45µM*, JMJD2A Tudor inh inconclusive, BAZ2B inh inconclusive, PI5P4Ka inh inconclusive, HP1b chromo inh -14% and L3MBTL1 inh -30%.
O=C(Nc1cc(Cl)ccc1Cl)C1(c2cccs2)CCOCC1 was read as G9a inh 5%[59 µM], JMJD2A Tudor inh 17%, BAZ2B inh 56% and HP1b chromo inh 57%.
For CCOC(=O)COc1ccc(Br)cc1/C=C\c1[nH]c(=O)[nH]c(=O)c1[N+](=O)[O-] the results were G9a inh inconclusive, JMJD2A Tudor inh -18%, BAZ2B inh -34%, PI5P4Ka inh -74*, HP1b chromo inh inconclusive and L3MBTL1 inh 1%.
For CC1(C)N=C(SCc2ccc(F)cc2)c2ccccc2N1 the results were G9a inh 107%[59 µM], JMJD2A Tudor inh 214%, BAZ2B inh 203%[57.1 µM] and HP1b chromo inh 350%.
`COc1ccccc1N1CCN(CCCNC(=O)c2nnc(Cc3c(F)cccc3Cl)o2)CC1` gave G9a inh -5%[59 µM], JMJD2A Tudor inh -33%, BAZ2B inh -15% and HP1b chromo inh -7%.
For O=C1COc2cc(S(=O)(=O)NCc3ccco3)c(Cl)cc2N1 the results were G9a inh inconclusive, JMJD2A Tudor inh -21%, BAZ2B inh 50µM*, HP1b chromo inh 24%[57 µM] and L3MBTL1 inh 32µM*.
For CN=c1scc(C)n1/N=C/c1ccc2c(c1)OCO2 the results were G9a inh inconclusive, JMJD2A Tudor inh inconclusive, BAZ2B inh 40µM*, PI5P4Ka inh -6 and HP1b chromo inh -37%.
For O=C(O)CC(O)CC(O)/C=C/c1c(C2CC2)nc2ccccc2c1-c1ccc(F)cc1 (stereo unspecified) the results were G9a inh 25%[59 µM].
